Assay outcomes from PubChem BioAssay.
Shown is part of a subset that was picked to be rich in hits.
Sm TGR block: blocks Schistosoma mansoni thioredoxin glutathione reductase | Q962Y6 | purified TGR, DTNB reduction, TNB absorbance 405 nm | Potency, µM (series often up to 114 µM), for inactives: top-dose activity change, negative = inhibition, hits mostly inhibitors | 360,000 tested, 3% active | AID 485364; also: potency is read from the fitted curve at half-maximal effect; % is scaled to controls: 0 for no effect and ±100 for the full control effect; nearly all actives have a fitted effect of over 60% in size
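First, TGR (20 nM dispensed) and NADPH were mixed with compound. Second, a 15 min room-temperature incubation followed. Third, further NADPH and then DTNB were added to start the reaction. Finally, TNB absorbance was monitored kinetically.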
Tb PYK inh: T. brucei pyruvate kinase inhibition; Q57TT1; TbPYK enzyme, Kinase-Glo Plus ATP luminescence, 45 min; Potency, µM (series often up to 76.8 µM), inactives show at the highest dose activity, negative = inhibition, hits mostly inhibitors; 410,000 tested, 0.12% active; AID 624173; also: potency is read from the fitted curve at half-maximal effect; % is scaled to controls: 0 for no effect and ±100 for the full control effect; nearly all actives have a fitted effect of over 50% in size
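Assay buffer: 50 mM TEA pH 7.2, 100 mM KCl, 10 mM MgCl2, 0.05% BSA, 0.01% Tween-20. Pyruvate kinase from T. brucei plus substrate met compound, then ADP (130 uM final). Luminescence was read post 45 min RT.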
FBPA Giardia inh: Giardia lamblia aldolase inhibition; purified Giardia FBPA; Potency, µM (titrated, usually from 59.6 µM), without a hit: top-dose activity, negative = inhibition, most hits filed as inhibitors; 290,000 tested, 0.71% active; also: potency is read from the fitted curve at half-maximal effect; % is scaled to controls: 0 for no effect and ±100 for the full control effect; nearly all actives have a fitted effect of over 55% in size
Target sequence (A8B2U2 whole entry, looked up): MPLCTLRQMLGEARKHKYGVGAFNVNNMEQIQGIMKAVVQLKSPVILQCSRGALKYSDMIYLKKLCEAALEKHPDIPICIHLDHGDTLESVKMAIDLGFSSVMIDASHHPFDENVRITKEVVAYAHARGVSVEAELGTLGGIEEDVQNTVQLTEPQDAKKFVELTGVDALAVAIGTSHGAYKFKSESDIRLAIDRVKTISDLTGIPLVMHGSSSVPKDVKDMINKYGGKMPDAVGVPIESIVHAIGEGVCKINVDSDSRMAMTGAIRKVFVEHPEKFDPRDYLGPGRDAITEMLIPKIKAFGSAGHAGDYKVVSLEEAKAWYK
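40 nM FBPA preincubated 10 min at RT with compound (up to 57.5 uM final), then substrate plus GAPDH/TPI/NAD/arsenate coupling and diaphorase/resazurin added. Fluorescence read after 20 min at RT, 525/598 nm.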
Shiga inhibitor: blocks Shiga toxin action in Vero cells; AID 2315; 290,000 tested, 9.2% active; Vero cells, Shiga toxin protein synthesis inhibition reporter; inhibition, % at 38.7 µM; in the data active = inhibition mostly above about 28%, no sharp cut-off; inactive = mostly below about 43%; also: 0% is about no effect
CHX counter: counter-screen hit for Shiga toxin inhibitors, cycloheximide | cell reporter, cycloheximide protein synthesis inhibition counterscreen | max response, % | 300,000 tested, 12% active | AID 2314; in the data active = max response mostly above about 13%, no sharp cut-off; inactive = mostly below about 14%; also: read at 38.3 µM for the half of the compounds with a filed dose; 0% is about no effect
LmPK inhibitor: inhibitors of Leishmania mexicana pyruvate kinase. 290,000 tested, 0.37% active. Q27686. Potency, µM (top dose mostly 57.5 µM), inactives show top-dose activity change, negative = inhibition, most hits filed as inhibitors. purified LmPK, Kinase-Glo ATP luminescence, 1 h; also: potency is read from the fitted curve at half-maximal effect; % is scaled to controls: 0 for no effect and ±100 for the full control effect
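Purified LmPK (0.1 nM) converted ADP (0.1 mM) to ATP with PEP (0.5 mM) in imidazole buffer pH 7.2 with KCl and MgCl2, 1 h at room temperature. ATP was read by Kinase-Glo luminescence; data normalized to uninhibited and no-enzyme controls.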
* = called active by the depositor; [ ] = another dose, or the depositor's remark. Unless noted, calls follow the shape of the dose curve; as a rule, active = well fitted curve in the direction sought with a large enough effect; inconclusive = small, poorly fitted or top-dose-only effect, or another doubt; inactive = no such curve, though single readings can be large; an effect the other way counts as inactive or inconclusive.

For COc1cccc(C(=O)N/N=C/c2ccc(OC)c(COc3ccccc3C(N)=O)c2)c1 the results were Sm TGR block -3%, Tb PYK inh 6%, Shiga inhibitor 109*, CHX counter 57* and LmPK inhibitor -8%.
Cc1ccc2ncccc2c1NS(=O)(=O)c1ccccc1 was read as Sm TGR block -26%, Tb PYK inh 1%, FBPA Giardia inh -2%, Shiga inhibitor -8, CHX counter -1 and LmPK inhibitor 4%.
For c1ccc(CNC2CCCCCCC2)cc1 (tested in a mixture with another compound) the results were Tb PYK inh 3%.
`COc1ccc(-n2c(SCC(=O)Nc3cccc(C)c3C)nc3c([nH]c4ccccc43)c2=O)cc1` gave Sm TGR block 3% and Tb PYK inh 1%.
Screening Cc1nc2cc(N3CCCCC3)c(NC(=O)c3ccncc3)cc2c(=O)n1Cc1ccc(Cl)cc1 returned Sm TGR block 7%, FBPA Giardia inh 0%, Shiga inhibitor 16, CHX counter -2 and LmPK inhibitor -4%.
Screening CCC(=O)N(CCC(c1ccccc1)c1ccco1)Cc1cccs1 (stereo not drawn) returned Sm TGR block 14µM*, Tb PYK inh -10%, FBPA Giardia inh 7%, Shiga inhibitor -3, CHX counter 1 and LmPK inhibitor -4%.
For Cc1nn(C)c(Cl)c1/C=N/OC(=O)c1ccccc1 the results were Sm TGR block -3%, Tb PYK inh -5%, FBPA Giardia inh 7%, Shiga inhibitor -1, CHX counter 16* and LmPK inhibitor -8%.
COc1ccc2c(CC(=O)N3CCc4ccccc43)coc2c1 was read as Sm TGR block -23%, Tb PYK inh -5%, FBPA Giardia inh -7%, Shiga inhibitor 66*, CHX counter 42* and LmPK inhibitor inconclusive.
Screening COc1ccc(S(=O)(=O)NCCc2cn3nc(C)c(C)nc3n2)cc1C returned Sm TGR block 45µM*, Tb PYK inh -1%, Shiga inhibitor -1, CHX counter 7 and LmPK inhibitor 4%.
Screening O=C(Nc1cccnc1)c1cn(-c2ccccc2)nc1-c1cccs1 returned Sm TGR block -3%, Tb PYK inh 3%, FBPA Giardia inh -4%, Shiga inhibitor 6, CHX counter 4 and LmPK inhibitor -2%.
`Cc1nc2cc(NC(=O)N3CCC(c4ccccc4)C3)ccc2n1C` (stereo not drawn) gave Sm TGR block 8%, Tb PYK inh -9%, FBPA Giardia inh -2%, Shiga inhibitor 99*, CHX counter 27* and LmPK inhibitor -2%.
Screening Cc1ccc(OCc2cc(C(=O)N(C)CC3CCOCC3)no2)cc1C returned Sm TGR block -24%, Tb PYK inh -5%, FBPA Giardia inh -9%, Shiga inhibitor 133*, CHX counter 77* and LmPK inhibitor -5%.
`O=C(NCC1CCCO1)c1sc(=S)n2c1[nH]c(=O)c1ccc(C(=O)N3CCCCC3)cc12` (stereo not drawn) gave Sm TGR block -1%, Tb PYK inh inconclusive, FBPA Giardia inh -5%, Shiga inhibitor -21, CHX counter 0 and LmPK inhibitor 20µM*.
Screening COc1ccc(S(=O)(=O)N2CCN(C(=O)c3cc(C)nc4ccccc34)CC2)cc1OC returned Tb PYK inh 6%.
Cc1ccc(C(=O)NCCc2ccc(Cl)cc2)cc1-n1c(C)nc2cccnc21 was read as Sm TGR block -3% and Tb PYK inh 3%[15.4 µM].
Screening CN(C(=S)NC(=O)/C=C/c1ccc(F)cc1)C1CCCCC1 returned Sm TGR block -9%, Tb PYK inh -12%, FBPA Giardia inh 4%, Shiga inhibitor 24, CHX counter 17 and LmPK inhibitor 2%.
For CC(=O)Nc1ccc(S(=O)(=O)Nc2ccc3c(c2)OCO3)cc1 the results were Sm TGR block -1%, Tb PYK inh 0%, FBPA Giardia inh 8%, Shiga inhibitor -8, CHX counter -3 and LmPK inhibitor -4%.
Screening O=C(NCCc1csc(-c2cccnc2)n1)c1cccc(Cl)c1 returned Sm TGR block 3%, Tb PYK inh 10%, FBPA Giardia inh 6%, Shiga inhibitor 41, CHX counter 10 and LmPK inhibitor -6%.
